Reference: PubChem BioAssay (Tox21)
“And” between values parts separate entries of the source, which are not always exact repeats. Equal entries are not always repeated. Inconclusive results are not listed. The source holds several records for some structures; these can differ, active in one and inactive in another. The source made the active and inactive calls. Unless noted, the call rests on the fitted dose curve; in most records, active means well fitted curve in the direction sought with a large enough effect in the repeat runs; inconclusive means weak or mixed curves; inactive means no such curve, though single readings can be large; an effect the other way counts as inactive or inconclusive.

Experiments:
[1] = qHTS assay to identify small molecule agonists of the vitamin D receptor (VDR) signaling pathway - cell viability counter screen (AID 743224); further: series mostly up to about 63 µM; on the % scale 0 is the no-effect control and ±100 the full control effect; nearly all actives have a fitted effect of over 50% in size
In short: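 VDR-bla cell line, quantitative HTS format; 16 h compound incubation (37C, 5% CO2); ATP-based CellTiter-Glo luminescence measured in the reporter assay wells.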

[2] = qHTS assay to identify small molecule antagonists of the vitamin D receptor (VDR) signaling pathway - cell viability counter screen (AID 743225); further: on the % scale 0 is the no-effect control and ±100 the full control effect; nearly all actives have a fitted effect of over 50% in size
In short: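 Parallel cytotoxicity test: VDR-UAS-bla HEK 293T, 3 nM (final) 1-alpha,25-dihydroxyvitamin D3 with test compound, 16 h, 37C. Endpoint is CellTiter-Glo luminescence in the same wells.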

[3] = qHTS assay to identify small molecule agonists of the NFkB signaling pathway (AID 1159509; active means well fitted curve in the direction sought with a large enough effect in the signal ratio in the repeat runs, not every such curve was filed as active; the % refers to the signal ratio; further: series mostly up to about 61 µM; on the % scale 0 is the no-effect control and ±100 the full control effect)
In short: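 After overnight attachment, reporter cells received test compounds, DMSO or positive controls and were incubated 5 hr at 37 C. FRET substrate was then added for 1.5 hr at room temperature before dual-emission fluorescence reading.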

[4] = qHTS assay to identify small molecule agonists of the NFkB signaling pathway - cell viability counter screen (AID 1159515; calls by dose curve; further: series mostly up to about 61 µM; on the % scale 0 is the no-effect control and ±100 the full control effect; nearly all actives have a fitted effect of over 55% in size)
In short: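 Viability in NFkB-bla ME-180 cells was measured by CellTiter-Glo luminescence, 30 min room temperature, in wells already treated 5 hr with compounds and read for reporter FRET.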

[5] = qHTS assay to identify small molecule agonists of the endoplasmic reticulum stress response signaling pathway (AID 1159516; active means well fitted activation curve with a large enough effect in the signal ratio in the repeat runs, not every such curve was filed as active; the % refers to the signal ratio; further: on the % scale 0 is the no-effect control and ±100 the full control effect)
In short: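 ER stress element reporter (bla) in HeLa. 1,500 cells/well, overnight attachment; 5 hr compound; 2 hr RT substrate; dual-emission fluorescence.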

[6] = qHTS assay to identify small molecule agonists of the endoplasmic reticulum stress response signaling pathway - cell viability counter screen (AID 1159517; calls by dose curve;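 further: HeLa cells carrying an ER stress response element beta-lactamase reporter; series mostly up to about 61 µM; on the % scale 0 is the no-effect control and ±100 the full control effect; nearly all actives have a fitted effect of over 50% in size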)
In short: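 Counter-screen wells were identical to the reporter wells. Cells were plated at 1,500 per well and dosed for 5 hr, then read for luminescence 30 min after CellTiter-Glo addition.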

[7] = qHTS assay to identify small molecule antagonists of the retinoid-related orphan receptor gamma (ROR-gamma) signaling pathway - cell viability counter screen (AID 1159520); further: on the % scale 0 is the no-effect control and ±100 the full control effect; nearly all actives have a fitted effect of over 50% in size
In short: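 Tet-on ROR gamma CHO cells were given compounds for 2 hr, then doxycycline hyclate at 1 uM final, and incubated 16 hr at 37 C. Viability was measured as ATP content by CellTiter-Glo luminescence.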

[8] = qHTS assay to identify small molecule agonists of the AP-1 signaling pathway - cell viability counter screen (AID 1159525; calls by dose curve; further: nearly all actives have a fitted effect of over 55% in size)
In short: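 AP-1-bla ME-180 cells in Opti-MEM with 0.5% dialyzed FBS, compound exposure 5 h at 37 C in 15-point titration. Viability read in the same wells as ATP content by CellTiter-Glo luminescence, normalised to tetra-n-octylammonium bromide and DMSO controls.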

[9] = qHTS assay to identify small molecule agonists of the AP-1 signaling pathway (AID 1159526; calls by dose curve; further: on the % scale 0 is the no-effect control and ±100 the full control effect)
[10] = biological target: Retinoic acid receptor RXR-alpha (Homo sapiens) (UniProt P19793); assay: qHTS assay to identify small molecule agonists of the RXR signaling pathway (AID 1159527; calls by dose curve; further: on the % scale 0 is the no-effect control and ±100 the full control effect; nearly all actives have a fitted effect of over 35% in size)
Retinoic acid receptor RXR-alpha (Homo sapiens), sequence (P19793 whole entry, looked up): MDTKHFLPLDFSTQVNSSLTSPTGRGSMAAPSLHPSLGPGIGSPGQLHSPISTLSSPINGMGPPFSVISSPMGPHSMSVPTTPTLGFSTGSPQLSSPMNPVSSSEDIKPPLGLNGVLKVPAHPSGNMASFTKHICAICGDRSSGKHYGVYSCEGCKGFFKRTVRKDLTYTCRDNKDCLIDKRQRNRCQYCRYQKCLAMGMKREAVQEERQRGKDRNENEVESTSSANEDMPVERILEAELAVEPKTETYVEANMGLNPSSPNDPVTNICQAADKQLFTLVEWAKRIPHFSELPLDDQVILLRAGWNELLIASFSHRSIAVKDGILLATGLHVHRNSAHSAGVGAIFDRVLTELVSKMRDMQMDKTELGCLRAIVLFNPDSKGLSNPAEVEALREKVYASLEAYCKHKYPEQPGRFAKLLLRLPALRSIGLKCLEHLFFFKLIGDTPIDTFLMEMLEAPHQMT
In short: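 16 hr incubation of compound-treated RXR-alpha-UAS-bla HEK 293T cells (2% charcoal-stripped FBS, 37 C) preceded a 2 hr room-temperature LiveBLAzer FRET substrate step and blue/green fluorescence measurement.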

[11] = qHTS assay to identify small molecule agonists of the RXR signaling pathway - cell viability counter screen (AID 1159529); further: nearly all actives have a fitted effect of over 50% in size; further: potency means the concentration at half of the fitted maximal effect
In short: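 In this parallel viability measure, GeneBLAzer RXR-alpha HEK 293T cells (2% charcoal-stripped FBS) were given a 5 hr preincubation, treated with compounds 16 hr at 37 C, and read by CellTiter-Glo luminescence.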

[12] = qHTS assay to identify small molecule antagonists of the retinoid acid receptor (RAR) signaling pathway - cell viability counter screen (AID 1159551); further: on the % scale 0 is the no-effect control and ±100 the full control effect; nearly all actives have a fitted effect of over 35% in size
In short: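 Following overnight attachment, C3RL4 reporter cells received DMSO-dissolved compounds and then retinol (1 uM final). Six hours later at 37 C, ATP content was measured by CellTiter-Glo luminescence.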

[13] = qHTS assay to identify small molecule antagonists of the retinoic acid receptor (RAR) signaling pathway (AID 1159552)
In short: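 C3RL4 RARE-luc cells, overnight plating; retinol 1 uM final added right after compound; 6 hr 37 C; luciferase read at 30 min RT.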

[14] = qHTS assay to identify small molecule agonists of the retinoic acid receptor (RAR) signaling pathway (AID 1159553); further: on the % scale 0 is the no-effect control and ±100 the full control effect
In short: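 Cell line C3RL4, RARE luciferase reporter. Treatment: compounds in DMSO, 6 hr, 37 C, 5% CO2, after overnight plating. Detection: luminescence, 30 min RT after reagent.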

[15] = qHTS assay to identify small molecule antagonists of the estrogen related receptor (ERR) signaling pathway from Tox21 library - cell viability counter screen (AID 1224834); further: nearly all actives have a fitted effect of over 30% in size; further: potency means the concentration at half of the fitted maximal effect
In short: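 Viability readout (CellTiter-Fluor fluorescence, 30 min at 37 C) multiplexed with the ERR assay; cells treated 17.5 h at 37 C with compounds delivered in DMSO.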

[16] = biological target: Luciferin 4-monooxygenase (Photinus pyralis) (UniProt P08659); assay: qHTS assay to identify small molecule inhibitors of firefly luciferase (AID 1224835); further: series mostly up to about 120 µM; on the % scale 0 is the no-effect control and ±100 the full control effect; nearly all actives have a fitted effect of over 25% in size
Luciferin 4-monooxygenase (Photinus pyralis), sequence (P08659 whole entry, looked up): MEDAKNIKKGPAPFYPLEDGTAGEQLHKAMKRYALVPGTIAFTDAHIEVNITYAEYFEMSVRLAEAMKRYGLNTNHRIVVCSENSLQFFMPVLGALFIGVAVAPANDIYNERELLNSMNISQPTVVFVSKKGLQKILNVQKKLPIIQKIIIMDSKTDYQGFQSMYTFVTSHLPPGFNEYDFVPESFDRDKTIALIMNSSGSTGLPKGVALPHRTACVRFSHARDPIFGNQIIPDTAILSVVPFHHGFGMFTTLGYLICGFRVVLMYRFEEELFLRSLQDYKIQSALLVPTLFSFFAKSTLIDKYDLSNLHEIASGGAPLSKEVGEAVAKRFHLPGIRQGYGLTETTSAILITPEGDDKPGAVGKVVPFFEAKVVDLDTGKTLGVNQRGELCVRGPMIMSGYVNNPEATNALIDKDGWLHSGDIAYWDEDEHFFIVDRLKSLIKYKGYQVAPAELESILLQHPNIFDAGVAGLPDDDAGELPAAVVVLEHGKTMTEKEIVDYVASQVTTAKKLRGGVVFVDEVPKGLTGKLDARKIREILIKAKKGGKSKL
In short: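 Biochemical qHTS: compounds run as interplate titrations against purified firefly enzyme, with D-luciferin and ATP each at its KM concentration. Light output recorded by CCD imaging.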

[17] = qHTS assay to identify small molecule agonists of the constitutive androstane receptor (CAR) signaling pathway - cell viability counter screen (AID 1224836); further: series mostly up to about 92 µM; on the % scale 0 is the no-effect control and ±100 the full control effect; nearly all actives have a fitted effect of over 45% in size
In short: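 Using CellTiter-Fluor, viability of HepG2 cells harbouring hCAR and CYP2B6-2.2kb was measured following 23 h incubation with a 15-concentration compound series plus PK11195 (0.75 uM final).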

[18] = biological target: Nuclear receptor ROR-gamma (Homo sapiens) (UniProt P51449); assay: qHTS assay to identify small molecule antagonists of the retinoid-related orphan receptor gamma (ROR-gamma) signaling pathway (AID 1159521)
In short: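 Decreased RORE-driven luciferase luminescence indicates antagonism. Tet-on RORγ CHO cells received compound, then 1 uM final doxycycline 2 h later; signal read after 16 h incubation.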

[19] = qHTS assay to identify small molecule antagonists of the estrogen related receptor (ERR) signaling pathway - cell viability counter screen (AID 1224818)
In short: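 Here, ERR cells are plated at 2,000 cells per well, allowed 6 h to attach, and treated with compounds in DMSO for 17.5 h at 37 C. CellTiter-Fluor is then added and fluorescence read after 30 min.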

[20] = qHTS assay to identify small molecule antagonists of the estrogen related receptor signaling pathway with the pleiotropic PPARgamma coactivator (PGC) cell viability counter screen (AID 1224822)
In short: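 qHTS format, DMSO compound stocks pin-transferred onto PGC/ERR cells 6 h after plating; 17.5 h exposure at 37 C, then CellTiter-Fluor fluorescence.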

Cc1ccc(N(C)C)cc1
inactive: Potency [1] | outcome [2] | outcome [3] | outcome [4] | outcome [5] | outcome [6] | Potency [7] | Potency [8] | outcome [9] | Potency [10] | Potency [11] | outcome [12] | Potency [13] | Potency [14] | Potency [15] | Potency [16] | Potency [17]

CC1CCC2CC1C2(C)C (centres undefined)
inactive: Potency [1] | outcome [3] | outcome [4] | outcome [5] | outcome [6] | Potency [7] | Potency [18] | Potency [8] | outcome [9] | Potency [10] | Potency [11] | outcome [12] | Potency [15] | Potency [16] | Potency [17]

O=C(O)c1cc(C(=O)O)cc(S(=O)(=O)O)c1
inactive: Potency [1] | outcome [2] | outcome [3] | outcome [4] | outcome [5] | outcome [6] | Potency [7] | Potency [18] | Potency [8] | outcome [9] | Potency [10] | Potency [11] | outcome [12] | Potency [13] | Potency [14] | Potency [15] | Potency [16] | Potency [17]

CCCCCC1=CCCC1=O
inactive: Potency [1] | outcome [2] | outcome [3] | outcome [4] | outcome [5] | outcome [6] | Potency [7] | Potency [8] | outcome [9] | Potency [11] | outcome [12] | Potency [13] | Potency [14] | Potency [15] | Potency [16] | Potency [17]

CN(C)CCC(c1ccccc1)c1ccccn1 (centres undefined)
inactive: Potency [1] | outcome [2] | outcome [3] | outcome [4] | outcome [5] | outcome [6] | Potency [7] | Potency [8] | outcome [9] | Potency [10] | Potency [11] | outcome [12] | Potency [13] | Potency [14] | outcome [19] | outcome [20] | Potency [15] | Potency [16] | Potency [17]

CN(C)CCC(c1ccc(Cl)cc1)c1ccccn1 (centres undefined)
inactive: Potency [1] | outcome [3] | outcome [4] | outcome [5] | outcome [6] | Potency [8] | outcome [12] | outcome [19] | outcome [20] | Potency [17]
48.7 µM (active) and inactive: Potency [15]
active: Potency [11] 55.1 µM

CC(c1cc2ccccc2s1)N(O)C(N)=O (centres undefined)
inactive: Potency [1] | outcome [3] | outcome [4] | outcome [6] | Potency [7] | Potency [8] | outcome [9] | Potency [11] | outcome [12] | Potency [15] | Potency [16] | Potency [17]

CCN(CC)CCCC(C)Nc1ccnc2cc(Cl)ccc12 (centres undefined)
inactive: Potency [1] | outcome [3] | outcome [4] | outcome [6] | activity, negative = cytotoxicity [7] -1.33% [at 8.39 µM] and 0.877% [at 19 µM] | activity change, negative = inhibition [18] 0.0918% [at 8.39 µM] and -4.56% [at 19 µM] | viability change, negative = cytotoxic [8] 0.716% [at 6.97 µM] and 1.22% [at 15.8 µM] | activation [9] 0.84% [at 6.97 µM] and -1.42% [at 15.8 µM] | activation [10] -0.146% [at 15.8 µM] | activity change, negative = cytotoxicity [11] -13.3% [at 6.97 µM] and -18.7% [at 15.8 µM] | activity change, negative = cytotoxicity [12] 1.59% [at 8.39 µM] and -1.6% [at 19 µM] | outcome [19] | viability change, negative = cytotoxic [15] -0.582% [at 8.39 µM] | activity change, negative = inhibition [16] -0.277% [at 10.5 µM] and -0.0339% [at 23.6 µM] | viability change, negative = cytotoxic [17] -3.22% [at 8.39 µM]
